The record followed here is PubChem BioAssay (NCI).

Compounds without any hit were thinned out: in the full panel of roughly 83,000, 20% have a hit.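 Cell lines were cultured in 96-well plates, exposed to a single compound concentration, and assessed for percent growth 48 hours later.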 A number with no mark means an inactive call. Active and inactive are the calls of the source. Rule for the calls: active = growth percent below 10; inactive = the rest.

Test systems include DU-145 prostate; K-562 leukemia; MALME-3M melanoma; MDA-MB-231 breast; RXF 393 renal; SF-268 CNS; SF-295 CNS; SF-539 CNS; UACC-257 melanoma; HCT-15 colon; HT29 colon; SNB-75 CNS; SNB-19 CNS; U251 CNS; PC-3 prostate; SK-MEL-5 melanoma; UACC-62 melanoma; LOX IMVI melanoma; SK-MEL-28 melanoma.
What all share (test): NCI-60 one-dose screen, 48 h (100 = growth as untreated, 0 = no growth, -100 = all killed)
Common to all, as to settings: 10 µM unless noted

Regarding `Cc1cc(Cc2cc(C)cc(C(C)(C)C)c2O)c(O)c(C(C)(C)C)c1`, the growth was 43.5% with DU-145 prostate; 13% in the test on K-562 leukemia; 67.1% in the test with MALME-3M melanoma; 57.2% with MDA-MB-231 breast; 40.9% with RXF 393 renal; 49.2% with SF-268 CNS. Moreover, the growth in the test with SF-295 CNS was 6.54% (active); in the test with SF-539 CNS, 62.4%; with UACC-257 melanoma it was 59.8%; in the test on HCT-15 colon, 21.4%; in the test on HT29 colon, 25%; in the test with SNB-75 CNS, 69.3%. The growth with SNB-19 CNS is 48%; in the test on U251 CNS, 32.5%; in the test on PC-3 prostate, 33.9%; in the test on SK-MEL-5 melanoma, 48.3%; with UACC-62 melanoma, 47%; in the test on LOX IMVI melanoma, 47.5%. Also, the growth with SK-MEL-28 melanoma is 80.3%.

Turning to `CNC=O`, the growth was 77.9% with DU-145 prostate; 107% in the test with K-562 leukemia; 97% in the test with MALME-3M melanoma; 98.7% in the test on MDA-MB-231 breast; 42.3% with RXF 393 renal; 99.3% in the test on SF-268 CNS. For the same molecule, the growth in the test with SF-295 CNS is 96.8%; with SF-539 CNS it was 88.8%; in the test on UACC-257 melanoma, 91.1%; in the test on HCT-15 colon, 99.3%; in the test with HT29 colon, 92.6%; in the test with SNB-75 CNS, 86.8%. Further, the growth in the test on SNB-19 CNS was 97.5%; in the test with U251 CNS, 100%; with PC-3 prostate, 98.1%; with SK-MEL-5 melanoma, 59.9%; with UACC-62 melanoma it was 96.2%; in the test on LOX IMVI melanoma it was 97.1%. In the test with SK-MEL-28 melanoma, the growth was 96.6%.

On to `COc1ccc(C(=O)/C=C/c2cc3c(c(OC)c2)OCC(=O)N3)cc1`, for which the growth in the test on DU-145 prostate is -20.7% (active); in the test on K-562 leukemia, 7.5% (active); with MALME-3M melanoma, 88.4%; with MDA-MB-231 breast it was 67.7%; in the test with RXF 393 renal, 49.7%; in the test on SF-268 CNS it was 21.4%. Also, the growth was 88.7% in the test on SF-295 CNS; 7.09% (active) with SF-539 CNS; 91.6% in the test on UACC-257 melanoma; 33.4% in the test on HCT-15 colon; 19.2% with HT29 colon; 20.7% in the test on SNB-75 CNS. In addition, the growth with SNB-19 CNS is 76.1%; in the test on U251 CNS, 67.6%; in the test with PC-3 prostate, 49.6%; with SK-MEL-5 melanoma, 84.2%; in the test with UACC-62 melanoma, 85.3%; in the test on LOX IMVI melanoma, 40.1%. Also, in the test on SK-MEL-28 melanoma, the growth is 73.1%.

For the molecule `CC1(C)N=C(N)N=C(N)N1c1ccc(Cl)c(Cl)c1`, the growth with DU-145 prostate is 46.5%; in the test with K-562 leukemia it was 23.6%; in the test with MALME-3M melanoma, 67.8%; with MDA-MB-231 breast it was 68.4%; in the test on RXF 393 renal, 61.4%; in the test on SF-268 CNS it was 42.9%. The growth was 17.2% with SF-295 CNS; 13.4% in the test on SF-539 CNS; 55.6% in the test on UACC-257 melanoma; 30.6% in the test on HCT-15 colon; 36.2% in the test on HT29 colon; 71.2% in the test on SNB-75 CNS. Further, the growth in the test on SNB-19 CNS is 40.3%; in the test on U251 CNS, 30.1%; in the test on PC-3 prostate, 38.3%; in the test with SK-MEL-5 melanoma it was 25.2%; with UACC-62 melanoma, 27.4%; in the test with LOX IMVI melanoma, 18.8%. Further, in the test with SK-MEL-28 melanoma, the growth is 78.6%.

With `C[C@@H]1C(=O)N(C[C@H](Cc2ccccc2)NC(=O)OCc2ccccc2)[C@]1(Cc1ccccc1)C(=O)OC(C)(C)C`, the growth in the test on DU-145 prostate was 87.1%; in the test on K-562 leukemia, 40.5%; in the test with MALME-3M melanoma it was 79.5%; in the test on MDA-MB-231 breast it was 66.4%; with RXF 393 renal it was 71.2%; in the test on SF-268 CNS, 65.7%. For the same molecule, the growth is 69.6% in the test with SF-295 CNS; 87.1% with SF-539 CNS; 66.1% in the test with UACC-257 melanoma; 62.9% with HCT-15 colon; 56.3% in the test on HT29 colon; 68.7% in the test with SNB-75 CNS. The growth in the test with SNB-19 CNS is 71.7%; in the test on U251 CNS, 63.2%; in the test on PC-3 prostate it was 27.5%; with SK-MEL-5 melanoma, 58.8%; with UACC-62 melanoma it was 51.9%; in the test on LOX IMVI melanoma it was 73.3%. For the same molecule, in the test with SK-MEL-28 melanoma, the growth is 85.3%.

With `COc1cccc(-c2cnco2)c1OCc1c(C)c(COc2c(OC)cccc2-c2cnco2)c(C)c(COc2c(OC)cccc2-c2cnco2)c1C`, the growth in the test with DU-145 prostate is 73.2%; in the test with K-562 leukemia it was 85%; in the test with MALME-3M melanoma, 43.5%; in the test with MDA-MB-231 breast, 30.5%; with RXF 393 renal it was 45.7%; in the test with SF-268 CNS it was 53.7%. Moreover, the growth in the test on SF-295 CNS is 82.1%; in the test on SF-539 CNS, 19.3%; in the test on UACC-257 melanoma, 58.4%; in the test with HCT-15 colon, 89.6%; in the test on HT29 colon it was 32.7%; in the test on SNB-75 CNS it was 13%. In addition, the growth in the test with SNB-19 CNS is 67.4%; in the test with U251 CNS, 40%; in the test with PC-3 prostate it was 71.3%; in the test on SK-MEL-5 melanoma, 45.3%; with UACC-62 melanoma, 42.2%; in the test on LOX IMVI melanoma, 45.6%. Besides, the growth in the test with SK-MEL-28 melanoma was 55.7%.

For `COc1cc(C(=O)/C=C/c2c(C(F)(F)F)nc3ccccn23)cc(OC)c1OC`, the growth in the test on DU-145 prostate is -25.8% (active); in the test with K-562 leukemia, -9.61% (active); in the test with MALME-3M melanoma, 7.53% (active); in the test on MDA-MB-231 breast, 13.9%; in the test on RXF 393 renal, -68.8% (active); with SF-268 CNS, -36.1% (active). The growth in the test with SF-295 CNS was -14.9% (active); with SF-539 CNS, -92.8% (active); in the test on UACC-257 melanoma, -9.93% (active); in the test on HCT-15 colon, -44.2% (active); with HT29 colon it was -56.5% (active); with SNB-75 CNS, 1.22% (active). The growth is 14.6% in the test on SNB-19 CNS; -60.2% (active) with U251 CNS; 7.45% (active) with PC-3 prostate; -95.2% (active) with SK-MEL-5 melanoma; -75.6% (active) in the test with UACC-62 melanoma; -79.8% (active) in the test with LOX IMVI melanoma. In the test on SK-MEL-28 melanoma, the growth is -65.2% (active).

In the case of `O=C(C[C@@]1(O)C(=O)Nc2c(Cl)ccc(Cl)c21)c1ccc(C2CC2)cc1`, the growth in the test on DU-145 prostate was 16.5%; with K-562 leukemia it was 7.6% (active); in the test with MALME-3M melanoma it was 41.9%; in the test with MDA-MB-231 breast, 45%; in the test with RXF 393 renal, -10% (active); in the test with SF-268 CNS, 54.8%. Moreover, the growth is -9.37% (active) in the test with SF-295 CNS; -27.7% (active) in the test with SF-539 CNS; 73% in the test on UACC-257 melanoma; 19.1% with HCT-15 colon; 12.4% in the test with HT29 colon; -29.9% (active) in the test on SNB-75 CNS. Further, the growth was 36.8% with SNB-19 CNS; 31.3% with U251 CNS; 31.4% in the test with PC-3 prostate; 38.8% in the test with SK-MEL-5 melanoma; 42.1% in the test on UACC-62 melanoma; 38.1% in the test with LOX IMVI melanoma. For the same molecule, the growth with SK-MEL-28 melanoma was 52.6%.
